# BRCA1 expr act – activators of BRCA1 expression | AID 624202 | Potency, µM (series often up to 46.1 µM), inactives show top-dose activation, most hits filed as activators | hit rate 1.1% among 380,000 | MCF7-BRCA1-FFLuc reporter, luminescence, 48 h; response scale: scaled: vehicle 0%, 10 µM genistein 100%; note: potency is the fitted concentration of half-maximal effect; nearly all actives have a fitted effect of over 80% in size
#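 MCF7-BRCA1-FFLuc cells, 2000/well in phenol-red-free MEM, attached 2 h then treated 48 h at 37 C. Luciferase luminescence read 15 min after reagent; normalized to genistein maximum activation (10microM) and DMSO, concentration-response fitted.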
# mIDH1 inhibitor – inhibitors of human mutant IDH1 R132H. O75874. IDH1-R132H enzyme, NADPH consumption, diaphorase/resazurin fluorescence. Potency, µM (highest dose often 76.6 µM), without a hit: at the top dose activity change, negative = inhibition, actives largely listed as inhibitors. hit rate 0.093% among 390,000; note: potency is the fitted concentration of half-maximal effect; % is set by controls: 0 for no effect and ±100 for the full control effect; nearly all actives have a fitted effect of over 65% in size
# Target sequence (O75874 whole entry R132H, stated change not applied): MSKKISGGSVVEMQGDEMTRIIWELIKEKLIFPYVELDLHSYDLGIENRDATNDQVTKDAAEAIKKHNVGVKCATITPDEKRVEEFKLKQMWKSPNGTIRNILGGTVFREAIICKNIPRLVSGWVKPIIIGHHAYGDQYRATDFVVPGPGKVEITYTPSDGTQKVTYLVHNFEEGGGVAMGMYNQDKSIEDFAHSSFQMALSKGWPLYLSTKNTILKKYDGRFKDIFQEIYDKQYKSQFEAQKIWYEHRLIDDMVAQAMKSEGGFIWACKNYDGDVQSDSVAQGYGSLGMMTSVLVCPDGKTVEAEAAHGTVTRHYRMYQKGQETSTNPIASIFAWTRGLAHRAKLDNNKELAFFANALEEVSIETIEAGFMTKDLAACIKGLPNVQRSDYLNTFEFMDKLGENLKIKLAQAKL
#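 IDH1-R132H (0.5 ug/mL) preincubated 30 min with compound, then NADPH (0.016 mM) and alpha-KG (2 mM) added; 80 min at RT, pH 7.5. Remaining NADPH coupled via diaphorase/resazurin to fluorescence (540/590 nm); concentration-response curves normalized to no-enzyme control.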
# Giardia kill – kills Giardia lamblia. Giardia lamblia trophozoite viability. activity change, % at 7.66 µM, hits read low. AID 540267. hit rate 0.15% among 340,000; in the data active = activity change below about -80%; inconclusive = between about -30% and that limit;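 note: parasites exposed to compound for two days anaerobically before the ATP read; % is set by controls: 0 for no effect and ±100 for the full control effect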
#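 Giardia trophozoites, 100 cells per well, were exposed to compounds for 48 hrs at 37 deg C under anaerobic conditions; viability was then read as ATP content by bioluminescence after 15-30 min at room temperature.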
# rTrxR1 inhibitor – inhibitors of rat thioredoxin reductase 1; Potency, µM (doses to about 114 µM), for the others: at the top dose activity change, negative = inhibition, most hits filed as inhibitors; recombinant rTrxR1, NADPH fluorescence consumption, selenite substrate; AID 588453; O89049; hit rate 1% among 390,000; note: potency is the fitted concentration of half-maximal effect; % is set by controls: 0 for no effect and ±100 for the full control effect; nearly all actives have a fitted effect of over 65% in size
#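 Rat TrxR1 (90 nM in the dispensed reagent) was pre-reduced with 400 uM NADPH for 5 min at room temperature, then incubated with compound for 15 min. After 400 uM selenite was added, NADPH fluorescence (Ex 340/Em 450 nm) was followed for 8 min.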
# IL-2 act – activates IL-2 in a cell-based reporter assay. IL-2 activation reporter assay, cell-based qHTS; stimulated with anti-CD3/CD4/CD28 beads; in transgenic mouse T cells. activation, % (series mostly up to about 46 µM). hit rate 0.065% among 360,000; in the data active = activation above about 50%; inconclusive = mostly about 30% to 49%; note: 0% is about no effect
#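 Unstimulated transgenic mouse T cells; 60-min compound exposure; bead-based TCR/CD4/CD28 stimulation; 18 h culture, 37 degrees C; dual fluorescence (EGFP, DsRed) plate cytometry.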
# TrxR1 substrate – substrates of rat thioredoxin reductase 1; O89049; purified TrxR1 substrate turnover, NADPH consumption readout; Potency, µM (top dose mostly 114 µM), inactives show at the highest dose activity change, negative = substrate turnover; hit rate 0.01% among 390,000; note: potency is the fitted concentration of half-maximal effect; % is set by controls: 0 for no effect and ±100 for the full control effect; nearly all actives have a fitted effect of over 50% in size
#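 Rat TrxR1, dispensed at 90 nM, was prereduced with 400 uM NADPH (final) for 5 min at ~22 deg C, then incubated with compound 15 min before 400 uM selenite. A first-read NADPH fluorescence drop versus no-compound background flagged substrates.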
# * = called active by the depositor; ? = inconclusive; . = no result given; ! = repeats disagree; [ ] = dose if it differs, or a comment. Hits are enriched below; roughly 2.2% of the tested compounds scored in any of these assays. Unless noted, calls come from the whole dose curve; as a rule, active = well fitted curve in the direction sought with a large enough effect; inconclusive = small, poorly fitted or top-dose-only effect, or another doubt; inactive = no such curve, though single readings can be large; an effect the other way counts as inactive or inconclusive.
SMILES,BRCA1 expr act,mIDH1 inhibitor,Giardia kill,rTrxR1 inhibitor,IL-2 act,TrxR1 substrate
CCN(CC)c1ccc(/C=C/C(=O)C2C(=O)C=C(C)OC2=O)cc1 (configuration not stated),5.6µM*,-21%,7,-13%[57.1 µM],11,-8%[57.1 µM]
O=C(CCS(=O)(=O)c1ccccc1)Nc1ncc([N+](=O)[O-])s1,-84%,-1%,-81*,?,-1,-2%
Cc1ccc(/C=N/NC(=O)c2ccc3ccccc3c2)s1,36%,-19%,25,2%,0,0%
COc1ccccc1CCNC(=O)C(=O)NCC(c1ccc2c(c1)OCO2)N1CCOCC1 (configuration not stated),.,-12%,.,22%[57.1 µM],.,7%[57.1 µM]
Clc1ccc(Cc2nnc(-c3ccccc3Br)o2)cc1,14µM*,-6%,-7,14%,-1,-1%
COC(=O)C1CCN(CC(=O)Nc2ccc3c(c2)OCCO3)CC1,36%,-2%,31,-3%[57.1 µM],0,3%[57.1 µM]
CC1=C(C#N)C(=O)NC(=O)/C1=C\c1ccc(-c2ccc(C)cc2[N+](=O)[O-])o1,-1%,11%,10,16µM*,3,2%[57.1 µM]
CN1N/C(=C\c2ccccc2)N=C2C(=O)N(C)C(=O)N=C21,-53%,.,-105*,14µM*,.,10µM*
CC(=O)N1CCN(c2ccc(NC(=O)c3cccc(Cl)c3)cc2)CC1,11µM*,-5%,-12,23%,-1,9%
CCOc1ccc(NC2SC(=O)N(Cc3ccccc3)C2=O)cc1 (configuration not stated),.,0%,.,-11%,.,-2%
COc1ccc(-c2nc(CS(=O)CC(=O)NCCC3=CCCCC3)c(C)o2)cc1 (configuration not stated),?,15%,?,16µM*,-2,-3%[57.1 µM]
Cc1ccc(-n2nnnc2CNC(=O)C(C)(C)C)cc1C,.,15%,.,9%[57.1 µM],.,-5%[57.1 µM]
Cc1ccc2c(/C=C/c3c[nH]c4ccccc34)ccnc2c1C,.,.,.,20%,.,3%
COc1cc(NC(=O)CCS(=O)(=O)c2nc(-c3cccs3)cc(C(F)(F)F)n2)cc(OC)c1OC,.,8%,.,?,.,-3%
Cc1ccc(CC(=O)N/N=C/c2ccc3c(c2)OCO3)cc1,8.9µM*,8%,-3,9%[57.1 µM],-2,7%
CCC1CN(C(=O)Nc2cccc3c2CCCC3)c2ccccc2O1 (configuration not stated),.,16%,.,4%,.,-6%[11.4 µM]
O=C(O)c1ccc(CNCc2ccccc2Cl)s1,17%,0%,.,0%,.,-1%
COCc1ccc(C(=O)N(C)CC2CCCN(CCc3ccc(Cl)cc3)C2)o1 (configuration not stated),-31%,1%,3,-6%,-2,-5%
N#CC(C#N)=C1C=CC=CN1/C(=C\c1ccccc1)C(=O)c1cccs1,-10%,-15%,5,0.45µM*,0,9%
Cc1ccc(NC(=O)c2ccc(-n3cccn3)c([N+](=O)[O-])c2)cc1,3%,19%,-10,-28%,-3,-4%
O=C(Nc1ccc2c(c1)OCCO2)c1cccc(S(=O)(=O)N2CCCCC2)c1,-28%,0%,-5,31%,-3,6%
CC(=O)[C@@]1(O)CC[C@H]2[C@@H]3C[C@H](C)C4=CC(=O)CC[C@]4(C)[C@H]3CC[C@@]21C,0%,5%,3,0%,2,-4%
CCCn1nc([N+](=O)[O-])c(C(C#N)c2nc3ccccc3o2)c(Cl)c1=O (configuration not stated),-69%,3%,-12,11µM*,-3,-15%
COc1ccc(C(=O)/C=C/C(=O)N(CC(=O)NC2CCCCC2)Cc2ccc(F)cc2)c(O)c1,-58%,5%,-9,4µM*,-1,7%
O=C(Nc1ccc(F)c(Cl)c1)N1CC=C(c2c[nH]c3ccccc23)CC1,.,-11%,.,0%,.,-4%
SMILES,BRCA1 expr act,mIDH1 inhibitor,Giardia kill,rTrxR1 inhibitor,IL-2 act,TrxR1 substrate
Cc1ccc2c(c1)c(=O)c(C(=O)c1ccccc1)cn2Cc1ccccc1F,.,-20%,.,20%,.,3%
CC1CCCCN1C(=O)c1cc(-c2ccc(Cl)c(Cl)c2)on1 (configuration not stated),5.6µM*,-1%,-11,-12%,0,-10%
CCOc1ccccc1NC(=O)CSc1ccc(-c2ccco2)nn1,-28%,9%,26,35µM*,-1,-3%
O=c1cc(-c2ccccc2)oc2cc(O)ccc12,10µM*,2%,36,2%[57.1 µM],3,-2%[57.1 µM]
O=C(O)C1Nc2c(O)cccc2C2C=CCC12 (configuration not stated),-45%,4%,-2,35µM*,-1,-8%
N#C/C(=C/c1ccc(-c2ccc(S(N)(=O)=O)cc2)o1)c1nc2ccccc2s1,-63%,1%,-22,89µM*,71*,-8%
Cc1ccc(CNC(=O)Nc2cn(CC(C)C)c(=O)c3ccccc23)cc1,4%,?,.,8%,.,35%
Cc1ccc(NC(=O)/C(C#N)=C/c2cccs2)c(C)c1,4µM*,2%,-10,6%[57.1 µM],0,9%[57.1 µM]
CN(C)c1cccc(O)c1,-9%,6%,12,51%,1,0%
COc1ccc(Cl)cc1N(C(=O)c1ccco1)C(C(=O)NC1CCCC1)c1ccco1 (configuration not stated),-27%,-9%,-26,15%,0,12%
O=C(CCN1C(=O)/C(=C/c2cccs2)SC1=S)Nc1ccc(C(=O)O)cc1,-2%,-10%,3,1%,-1,-4%
O=C1CSC(=S)N1N=Cc1ccccc1O,-15%,-3%,4,0%[11.4 µM],2,10%[11.4 µM]
Nc1nnc(SCC(=O)Nc2cccc(F)c2)s1,.,13%,.,9%,.,9%
CCOc1ccc(NC(=O)c2ccc3nc(Cc4ccccc4)oc3c2)cc1,.,11%,.,19%[57.1 µM],.,4%[57.1 µM]
O=C1ON=C(c2ccc([N+](=O)[O-])cc2)/C1=C/c1ccccc1O,-12%,0%,27,18µM*,-1,4%
Cc1cc(C)cc(NC(=O)c2ccc([N+](=O)[O-])o2)c1,-88%,-2%,-95*,-29%[57.1 µM],0,-8%[57.1 µM]
O=C(CNC(=O)c1cccs1)c1ccc(Br)cc1,5.6µM*,6%,-7,12%,5,3%
O=C(NCc1ccc(F)cc1)c1cccs1,3%,-1%,-2,33%,0,0%
CCOC(=O)c1ccc(NC(=O)c2nc(S(=O)(=O)Cc3ccccc3)ncc2Cl)cc1,-48%,-1%,1,6.3µM*,-3,6%
COc1cc(C)ccc1OCCSc1nc2ccc(NC(C)=O)cc2s1,0%,5%,.,-2%,.,-8%
O=C(Nc1nccs1)[C@@H]1CC=C[C@@H]2CCN(Cc3ccc(Cl)c(Cl)c3)C(=O)[C@@H]21,.,.,.,1%,.,-5%
Fc1ccccc1CSc1nc2ncc(Br)cc2[nH]1,11µM*,4%,12,17%[57.1 µM],0,12%[57.1 µM]
CCOC(=O)N1CCc2c(sc3c2c(=O)n(CCc2ccccc2)c(=O)n3Cc2c(F)cccc2Cl)C1,.,0%,.,10%,.,-1%
